Test [1] concerns KB-3-1. In words: Cytotoxic Profiling of Annotated Libraries Using Quantitative High-Throughput Screening (AID 1296008). For max response: % is set by controls: 0 for no effect and ±100 for the full control effect. To be noted: Five cell lines viability, CellTiter-Glo ATP luminescence, 48-72 h; max response: hits give low values. The essentials:
(§1)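 Compounds were pin-transferred onto cells and incubated 48 or 72 hr at 37 degree Celsius, 95% humidity. CellTiter-Glo was added, plates sat 10 min at room temperature, then ATP-coupled luminescence was imaged as the viability read-out.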
(Cellular ATP, detected with luciferase, serves as a proxy for viable cell number.)

The subject of test [2] is NIH3T3. Described as above. To be noted: Five cell lines viability, CellTiter-Glo ATP luminescence, 48-72 h; max response: hits give low values. Summed up:
as §1

For test [3], the system named is HEK293T. In words: qHTS assay to identify novel small-molecules to repurpose for Merkel cell carcinoma treatment (AID 1296009). Particulars: MCC and control cell lines, CellTiter-Glo viability, 72 h; at 44.8 µM (top of the series) unless noted. Summed up: (§2)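 qHTS format: cells treated with library compounds in DMSO across 8 (NPC) or 11 (MIPE) concentrations. Readout after 72 hr at 37 degree celsius was CellTiter-Glo luminescence.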

Test [4] has as its system HACAT. Described as above. To be noted: MCC and control cell lines, CellTiter-Glo viability, 72 h; series mostly up to 44.8 µM. Summed up:
as §2

Inconclusive results are not listed. Unmarked numbers belong to inactive results. Active and inactive are the calls of the source. Calls come from the whole dose curve; as a rule, active = well fitted inhibition curve with a large enough effect; inconclusive = small, poorly fitted or top-dose-only effect; inactive = flat fitted curve, though single readings scatter.
Note: nearly all actives have a fitted effect of over 60% in size.
Potency is the fitted concentration of half-maximal effect.

For `Cc1cc(Nc2cc(N3CCN(C)CC3)nc(/C=C/c3ccccc3)n2)n[nH]1`, the Potency in test [1] is 1.16 µM (active); in test [2], 2.31 µM (active).
Consider `NC(=O)[C@H](O[C@@H]1O[C@H](CO)[C@@H](O)[C@H](O)[C@H]1O)c1ccccc1`, for which, in test [1], the result was inactive. In test [2], the max response is 4.94%.
As to `CN(C)CCCCC(=O)Nc1ccc(NC(=S)NC(=O)c2ccc(C(C)(C)C)cc2)cc1`, the Potency is 14.6 µM (active) in test [1] and 7.31 µM (active) in test [2].
As to `CC(=O)OC[C@@]12C(=O)C[C@@H](C)[C@]3(C[C@@H](c4ccoc4)O[C@H]3OC(C)=O)[C@H]1CCC[C@]21CO1`, the max response in test [1] is -1.02%; in test [2], 3.02%.
Turning to `Nc1nccn2c(C3CCC(C(=O)O)CC3)nc(-c3cc4cccc(Cl)c4[nH]3)c12` (stereo not given), the Potency in test [1] is 1.84 µM (active); in test [2], 7.31 µM (active).
For `CC(=O)NCC(=O)N1C2CCC1c1cc(Nc3ncc(C(F)(F)F)c(NC4CCC4)n3)ccc12` (stereo not given), in that order: 1.03 µM (active) and 1.3 µM (active).
On to `O=C1OCc2cc3cccc(O[C@@H]4O[C@H](CO)[C@@H](O)[C@H](O)[C@H]4O)c3c(O)c21`, for which, in test [1], the result was inactive. The max response in test [2] was 0.153%.
On to `C[C@H](Nc1ncnc2nc[nH]c12)c1cc2ccc(F)cc2nc1-c1ccccn1`, for which the call in test [1] and in test [3] was inactive. For the same molecule, the max response in test [2] was -0.749%.
`COc1cc(O)c2c(c1)C1=CC(O)C(O)CC1(C)OC2=O` (stereo not given): the molecule was classed as inactive in test [1]. Also, the max response in test [2] is -6.33%.
In the case of `CC/C=C\CCO[C@@H]1O[C@H](CO[C@@H]2OC[C@H](O)[C@H](O)[C@H]2O)[C@@H](O)[C@H](O)[C@H]1O`, the outcome in test [1] and in test [3] was inactive. For the same molecule, in test [2], the max response was -20.8%.
Take `Cc1cccc2c1NC(=O)C2(c1ccc(O)cc1)c1ccc(O)cc1`: the max response in test [1] was -4.45%; in test [2], -15.5%.
As to `CC1(C)C[C@H](O)C[C@@]2(C)OC(=O)C=C12`, in test [1], the result was inactive. The max response in test [2] was 2.91%. Also, the outcome in test [3] is “inactive [at 92 µM]”.
As to `C[C@@H]1O[C@@H](O[C@H]2[C@H](O[C@H]3CC[C@@]4(C)C(CC[C@]5(C)C4CC=C4[C@@H]6CC(C)(C)CC[C@]6(C(=O)O[C@@H]6OC[C@H](O)[C@H](O)[C@H]6O[C@@H]6O[C@@H](C)[C@H](O[C@@H]7O[C@H](CO)[C@@H](O)[C@H](O)[C@H]7O)[C@H](O)[C@H]6O)[C@H](O)C[C@]45C)C3(C)C)O[C@H](CO)[C@@H](O[C@@H]3OC[C@@H](O)[C@H](O)[C@H]3O)[C@@H]2O)[C@H](O)[C@H](O)[C@H]1O` (stereo not given in full), in test [1], the outcome was inactive. For the same molecule, in test [2], the max response is -3.79%.
Regarding `Cc1c[nH]c2nccc(Oc3c(F)cc(Nc4cc(Cl)nc(N)n4)cc3F)c12`, the Potency in test [1] is 1.46 µM (active); in test [2], 10.3 µM (active).
For `CC(=O)C1=C(C)N(c2cccc(C(F)(F)F)c2)C(=O)N[C@H]1c1ccc(C#N)nc1`, the max response in test [1] was 1.77%; in test [2], -21.8%.
As for `OC1CCC(Nc2ncc3nc(Nc4c(F)cc(F)cc4F)n([C@H]4CCOC4)c3n2)CC1` (stereo not given in full), the result in test [1] and in test [3] was inactive. Further, in test [2], the max response was 3.11%.
On to `CNC(=O)c1ccccc1Nc1nc(Nc2ccc3c(c2OC)CCCC(N2CCN(CCO)CC2)C3)ncc1Cl` (stereo not given), for which the Potency in test [1] is 10.3 µM (active); in test [2] it was 9.2 µM (active); in test [4], 5.8 µM (active).
As for `O=C(O)CC(=O)OC[C@H]1O[C@@H](Oc2ccc3c(c2)OC[C@H]2c4cc5c(cc4O[C@@H]32)OCO5)[C@H](O)[C@@H](O)[C@@H]1O`, the max response was -2.44% in test [1] and -8.59% in test [2]. Besides, the outcome in test [3] is “inactive [at 17.4 µM]”.
With `COC(=O)N(C)c1c(N)nc(-c2nn(Cc3ccccc3F)c3ncccc23)nc1N`, the max response in test [1] is 0.515%; in test [2] it was 0.88%.
On to `O=C1NC(Cc2c[nH]c3ccccc23)C(=O)NC1Cc1c[nH]c2ccccc12` (stereo not given), for which the molecule was called inactive in test [1] and in test [3]. Further, in test [2], the max response was -2.22%.
Turning to `CC1C=CC2CCCCC2C1CCC1CC(O)CC(=O)O1` (stereo not given), the max response in test [1] was 3.85%; in test [2] it was -16%. Moreover, the call in test [3] was inactive.
For `CC(=O)C=C=C1C(C)(C)CC(O[C@@H]2O[C@H](CO)[C@@H](O)[C@H](O)[C@H]2O)CC1(C)O` (stereo not given in full), in that order: 0.592%, 4.66% and “inactive”.
For `COc1ccc(-c2ccc3c(N4CCOCC4)nc(N4CC(C)OC(C)C4)nc3n2)cc1CO` (stereo not given), the Potency was 1.64 µM (active) in test [1] and 1.84 µM (active) in test [2].
In the case of `Cc1cccc(C)c1OCc1cc(C(=O)N2CCC(c3ccncc3)CC2)no1`, the Potency in test [1] was 8.2 µM (active). Further, in test [2], the max response was -17.2%.
`CN(C)CCn1cc(S(=O)(=O)c2cccc(F)c2)c2cccnc21`: the max response in test [1] was 1.25%; in test [2] it was -4.92%. The molecule was classed as inactive in test [3].
Regarding `C=C[C@H]1C(O[C@@H]2O[C@H](CO)[C@@H](O)[C@H](O)[C@H]2O)OC=C2C(=O)N3CCc4c([nH]c5ccccc45)C3CC21` (stereo not given in full), the outcome in test [1] was inactive. Further, the max response in test [2] is 2.27%. Moreover, the outcome in test [3] is “inactive [at 17.4 µM]”.
Turning to `C[C@H](Oc1ccc(S(C)(=O)=O)cc1C(=O)N1CCN(c2ncc(C(F)(F)F)cc2F)CC1)C(F)(F)F`, the values for the max response in test [1] and in test [2] were 4.57% and -19.7%, respectively.
With `COC(=O)C1=CO[C@@H](O[C@@H]2O[C@H](CO)[C@@H](O)[C@H](O)[C@H]2O)[C@@H]2C(CO)=CC[C@]12O`, the values for the max response in test [1] and in test [2] were 9.91% and 1.93%, respectively. For the same molecule, the outcome in test [3] was “inactive [at 17.4 µM]”.
As to `CCC(C)C(=O)O[C@H]1CCC=C2C=C[C@H](C)[C@H](CC[C@@H](O)C[C@@H](O)CC(=O)O)[C@H]21` (stereo not given in full), the max response in test [1] was 7.29%; in test [2], -16.9%.

Source of the values: PubChem BioAssay (NCATS).
